Laboratory results published in PubChem BioAssay AID488789 (Broad Institute, 2010).
Measured potencies and affinities stand elsewhere. Results filed as inconclusive are left out. Activity calls are given as the source filed them.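 The calls were made as follows: active = samples whose fitted half-maximal inhibition concentration is no more than ten times the top valid dose tested; inconclusive = flat response between -70 and -30, or invalid curve fit; inactive = flat within 30 of zero, potency above limit, or signal rising.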

target: Trypsin (Sus scrofa) (UniProt P00761); assay: trypsin protease activity blockade – biochemical, quenched peptide fluorescence, cherry-pick, selectivity assay for Rce1 protease inhibitor project, dose response (AID 488789); settings: porcine trypsin, quenched peptide cleavage fluorescence; series mostly up to 10 µM;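 also: more negative means stronger trypsin inhibition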
Sequence (P00761 whole entry, looked up): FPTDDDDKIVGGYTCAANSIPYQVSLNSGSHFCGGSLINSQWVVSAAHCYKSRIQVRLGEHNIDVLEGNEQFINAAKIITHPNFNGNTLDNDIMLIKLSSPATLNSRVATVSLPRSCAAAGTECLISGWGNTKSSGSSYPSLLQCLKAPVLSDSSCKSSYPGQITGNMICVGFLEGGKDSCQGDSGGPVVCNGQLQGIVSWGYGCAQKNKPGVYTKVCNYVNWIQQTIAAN

Compound	outcome
Cc1cc(N/N=C/c2ccc(O)c(C)c2O)nc(-c2ccccc2O)n1	inactive
COc1ccc(Cn2c(N)c(S(=O)(=O)c3cccs3)c3nc4ccccc4nc32)cc1	inactive
COC(C/C=C/[C@H](O)[C@H](C)OCc1ccccc1)OC	inactive
CCCCOc1ccc(Cc2c(COCC)[nH]c(=S)[nH]c2=O)cc1	inactive
COc1ccc(-c2nc3ncccc3o2)cc1NC(=O)c1ccco1	inactive
CCO[C@H]1OC(C(=O)Nc2ccccc2)=C[C@@H](c2csc3ccccc23)[C@@H]1CCCO	inactive
O=C1CN(S(=O)(=O)c2ccc([N+](=O)[O-])cc2)CC(=O)N1	inactive
CC1(c2ccc(OCC#N)cc2)C=C(c2ccc(OCC#N)cc2)n2nc(C(F)(F)F)nc2N1 (configuration not stated)	inactive
CCN(Cc1ccccc1)S(=O)(=O)c1ccc(C(=O)N(CCCN(C)C)c2nc3c(C)c(C)ccc3s2)cc1	inactive
CCOC(=O)C[C@H]1c2ccccc2S(=O)(=O)N1Cc1cc(OC)c(OC)c(OC)c1	inactive
O=C(O)CCCC[C@@H]1SC[C@@H]2NC(=O)N[C@@H]21	inactive
COc1ccc(C2c3c(ncn(CCCO)c3=N)Oc3ccc4ccccc4c32)cc1 (configuration not stated)	inactive
Cn1c(=O)c(C(=O)NCCO)c(O)c2ccccc21	inactive
COc1ccc(CC(=O)OCC(=O)Nc2ccc(Br)cc2)cc1	inactive
CCCN(CCC)CCNC(=O)c1cc2c(-c3ccccc3F)nn(C)c2s1	inactive
CCN(CC)CCNC(=O)CSc1c2c(nc3cc(Cl)ccc13)CCCC2	inactive
Cc1ccc(S(=O)(=O)CC(=O)N2CCN(c3ccccc3F)CC2)cc1	inactive
COc1cccc(C(=O)Nc2nnc(SCC(=O)NC3CCCC3)s2)c1	inactive
CN(C(=O)COC(=O)c1cn(-c2ccccc2)nc1-c1ccccc1)C1CCS(=O)(=O)C1 (configuration not stated)	inactive

Compound	outcome
CCn1cc(/C=C(\NC(=O)c2ccccc2F)C(=O)N2CCCC2)c2ccccc21	inactive
COc1ccccc1CC(=O)Nc1ccc2c(C)cc(=O)oc2c1	inactive
O=C(NCC1CC1)c1cc(-c2ccccc2)nn1CC1CC(c2cccc([N+](=O)[O-])c2)=NO1 (configuration not stated)	inactive
Clc1ccc(CN2CCc3c([nH]c4ccccc34)C2)cc1Cl	inactive
Cc1ccc(NS(=O)(=O)c2ccc(NC(=O)N3CCCCC3)cc2)cc1	inactive
CCN(CC)CCN(C(=O)c1ccc2ccccc2c1)c1nc2cc3c(cc2s1)OCO3	inactive
C#CCNC(=O)C1=C[C@@H](C2CCCCC2)C[C@@H](OCc2ccc(CO)cc2)O1	inactive
O=C(Nc1sc2c(c1C(=O)c1ccc(Cl)cc1)CCCC2)c1cccnc1	inactive
O=C1CCN(Cc2ccccc2)CCN1[C@H](CSc1ccccc1)Cc1ccccc1	inactive
Cc1cc(C)cc(N2CC(O)=C(c3nc4ccccc4c(=O)[nH]3)C2=N)c1	inactive
COc1ccccc1NC(=O)Cc1nnc(SCC(=O)Nc2nccs2)n1C	inactive
CCOC(=O)C[n+]1ccc2c([nH]c3ccccc32)c1C	inactive
COc1ccc(C)cc1NC(=O)CN1C(=O)COc2ccc(S(=O)(=O)N3CCOCC3)cc21	inactive
CCCC(=O)N1CCN(c2ccc(NC(=O)c3cc4ccccc4o3)cc2Cl)CC1	inactive
O=C(c1cc(-c2ccccc2)nc2ccccc12)N1CCN(c2ccccn2)CC1	inactive
CCCCNC(=S)NNC(=O)CCn1cc(C)cn1	inactive
CSc1nnc(-c2sc(-c3ccccc3)nc2C)n1C	inactive
Cc1nc(N2CCOCC2)c2cc(-c3ccccc3)sc2n1	inactive
